Bioassay records from PubChem.
Hits are enriched below; roughly 7.3% of the tested compounds scored in any of these assays.
Luciferase inh: Firefly luciferase inhibition profiling of diverse chemical library using quantitative high-throughput screening; 2.5% of 76,000 active; Potency, µM (series often up to 115 µM), actives largely listed as inhibitors; purified P. pyralis luciferase, luminescence, biochemical; Luciferin 4-monooxygenase (Photinus pyralis), P08659; also: nearly all actives have a fitted effect of over 65% in size
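Purified 10nM P. pyralis luciferase with 10uM D-luciferin and 10uM ATP in 50mM Tris acetate pH 7.5, 10mM Mg acetate, 0.01% Tween-20, 0.05% BSA. qHTS titration; luminescence read by CCD imager.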
HEK cytotox: Cytotoxic Profiling in HEK 293 Cell Line of Diverse Libraries Using Quantitative High-Throughput Screening; Potency, µM (top dose mostly 115 µM), usual class: inhibitors; 6.6% of 94,000 active; HEK 293 viability, ATP luminescence (CellTiter-Glo), 48-72 h; also: nearly all actives have a fitted effect of over 60% in size
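Luminescence from cellular ATP, measured with CellTiter-Glo, indicates HEK 293 viability. Cells plated at 250 cells/well are treated with compound for 48 or 72 hr at 37 degree Celsius before reagent addition.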
IP6K1 inh: Primary qHTS assay for small molecule inhibitors of Inositol hexaphosphate kinase 1 (IP6K1) | IP6K1 kinase, ADP-Glo luminescence, 2 h; stronger effect = lower value | activity change, % (series mostly up to about 58 µM) | AID 1645851, 2021 | 0.81% of 140,000 active; in the data active = activity change below about -25%
Target sequence (Q92551 whole entry, looked up): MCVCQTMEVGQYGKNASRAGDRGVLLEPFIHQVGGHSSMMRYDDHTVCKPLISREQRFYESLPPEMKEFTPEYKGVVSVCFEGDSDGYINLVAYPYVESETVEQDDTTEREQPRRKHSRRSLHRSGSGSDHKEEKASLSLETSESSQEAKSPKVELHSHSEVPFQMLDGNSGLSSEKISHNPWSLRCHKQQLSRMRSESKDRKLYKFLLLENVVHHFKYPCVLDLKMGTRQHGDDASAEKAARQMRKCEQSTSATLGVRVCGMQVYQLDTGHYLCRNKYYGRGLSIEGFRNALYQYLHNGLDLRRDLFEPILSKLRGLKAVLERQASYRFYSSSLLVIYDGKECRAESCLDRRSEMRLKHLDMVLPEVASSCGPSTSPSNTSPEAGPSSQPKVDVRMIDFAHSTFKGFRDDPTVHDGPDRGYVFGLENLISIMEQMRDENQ
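ADP-Glo luminescence measures ADP made by human IP6K1 during a 2 h RT reaction with ATP/IP6 (mix at 1.3 mM/130 uM); top library doses 57.5 and 19.1 uM final.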
3T3 cytotox: Cytotoxic Profiling in NIH 3T3 Cell Line of Diverse Libraries Using Quantitative High-Throughput Screening; AID 1345082, 2018; Potency, µM (top dose mostly 96.7 µM), actives largely listed as inhibitors; NIH 3T3 viability, CellTiter-Glo ATP luminescence, 48-72 h; 4.3% of 94,000 active; also: nearly all actives have a fitted effect of over 55% in size
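Mouse fibroblast NIH 3T3 cells, 400 per well, received compound via pintool and were incubated for 48 or 72 hr prior to CellTiter-Glo ATP luminescence measurement.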
SNCA viab count: GF-AFC viability counterscreen for inhibitors of alpha-synuclein gene (SNCA) expression; HEK-293-SNCA-luc viability, GF-AFC fluorescence, 24 h; Potency, µM (highest dose often 57.1 µM), most hits filed as cytotoxic; 0.12% of 150,000 active; AID 1671193, 2021; also: nearly all actives have a fitted effect of over 30% in size
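HEK-293-SNCA-luc cells (1500/well) plated 24 h, then exposed 24 h to a dilution series; GF-AFC added 30 min at 37C, fluorescence 405/540 nm; normalised to medium-only and DMSO wells, Hill fit.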
SNCA expr inhib: Primary qHTS assay for inhibitors of alpha-synuclein gene (SNCA) expression; HEK-293 SNCA-luciferase knock-in, luminescence, 24 h; Potency, µM (series often up to 57.2 µM), usual class: inhibitors; 0.17% of 140,000 active; AID 1671194, 2021; also: nearly all actives have a fitted effect of over 45% in size
A number is an active result; 0 = inactive; ? = inconclusive; - = no result shown; [ ] = dose if it differs, or a comment. Unless noted, calls follow the shape of the dose curve; as a rule, active = well fitted curve in the direction sought with a large enough effect; inconclusive = small, poorly fitted or top-dose-only effect, or another doubt; inactive = no such curve, though single readings can be large; an effect the other way counts as inactive or inconclusive.

SMILES	Luciferase inh	HEK cytotox	IP6K1 inh	3T3 cytotox	SNCA viab count	SNCA expr inhib
O=C(Nc1ccc(Cl)cc1)c1nc2c(o1)CCN(CC1CC1)CC2	0	?	0	?	0	0
O=C(C1CCN(S(=O)(=O)N2CCOCC2)CC1)N1CCC(CCOc2ccc(F)cc2)C1 (configuration not stated)	-	45µM	0	?	0	0
CC(=O)N1Cc2ccccc2CC2(CCCCN2Cc2ccccc2)C1 (configuration not stated)	-	?	0	0	0	0
CN1CCC2(C1)CN(CC1CC1)c1ccc(C(=O)NCc3cccs3)cc12 (configuration not stated)	0	100µM	0	?	0	0
COc1ccc(CNC(=O)c2ccc(Cn3ccn4nc5c(c4c3=O)CCCC5)cc2)cc1OC	0	22.4µM	0	?	0	0
CCNC(=O)N1CC(Oc2ccc(-c3nc(C)no3)cc2)C1	0	?	0	0	0	0
Cc1ccc2nc([C@H]3CCN(Cc4ccc(C(F)(F)F)cc4)C3)[nH]c2c1	0	28µM	0	35µM	0	?
O=C(c1ccccc1F)N1CCC(Oc2cccnc2)C1 (configuration not stated)	0	0	0	0	0	0
COc1ccc(F)cc1-c1cccc(C(=O)NCCNC(=O)Cc2cccc(Cl)c2)c1	-	?	0	39.8µM	0	0
O=C(O)C1CCc2sc(C(=O)N3CCOCC3)cc2C1 (configuration not stated)	0	0	0	0	0	0
O=C(c1ccc(-c2ccc(N3CCCCC3)nc2)cc1)N1CCCC1	28µM	?	0	40µM	0	0
Nc1nccc(N2CCCC(Cc3ccccc3F)(C(=O)O)C2)n1 (configuration not stated)	0	0	0	0	0	0
CCc1ccc(C(=O)N2CCC(Cc3nc(-c4cccc(OC)c4)no3)CC2)cc1	0	22.4µM	0	39.8µM	0	0
C=CCNC(=O)CCc1c(C)nn(-c2ccccc2)c1Oc1ccc(F)cc1F	0	?	0	?	0	0
CC(C)N1CC(C(=O)NCCc2ccc(F)cc2)NC1=O (configuration not stated)	-	0	0	0	0[12.5 µM]	0
C#CCNC(=O)[C@@H]1Cc2cn(CC3CC3)c3cccc(c23)[C@H](CC(C)C)N1	0	70.8µM	0	44.7µM	0	0
Cc1ccc(-c2cccc(CN3CCCC(N[S+](=O)([O-])c4c(C)noc4C)C3)c2)cc1Cl (configuration not stated)	-	13µM	0	16µM	0	?
Cc1nc(CCNC(=O)C2CNCCO2)sc1C (configuration not stated)	0	0	0	0	0	0
Cc1cc(C)cc(-c2ccc(CN3CCCC3C(=O)N3CCCC(C)C3)cc2)c1 (configuration not stated)	-	35.5µM	0	?	0	0
Cc1cc(=O)n(CC(=O)Nc2ccccc2)c(N2CCc3ccccc3C2)n1	0	32µM	0	?	0	0
CNc1cc(C2CC(NS(=O)(=O)c3cc(C)sc3C)C2)nc(N)n1 (configuration not stated)	0	?	0	?	0	0
O=C1NC(=NC2CCCC2)C2(CCCN(Cc3ccc(F)cc3)C2)N1c1cc(F)cc(F)c1 (configuration not stated)	-	?	0	?	?	?
FC(F)(F)c1cccc(CCC2CCCN(Cc3cccnc3)C2)c1 (configuration not stated)	0	?	0	0	0	0
O=C(NC1CC1)c1ccc2nnc(-c3ccc(OC(F)(F)F)cc3)n2c1	-	0	0	0	0	0
O=C(NCCCc1ccccc1)c1nc2cccnc2n(Cc2ccccc2)c1=O	-	?	0	?	0	0
SMILES	Luciferase inh	HEK cytotox	IP6K1 inh	3T3 cytotox	SNCA viab count	SNCA expr inhib
O=C(Nc1ccc2c(N3CCCC3)ncnc2c1)c1ccccc1Br	0	8.91µM	0	?	?	0
O=C(NCc1ccccc1)c1ccc2nnc(-c3cc(C(F)(F)F)cc(C(F)(F)F)c3)n2c1	-	40µM	0	?	0	0
O=c1[nH]c(N2CCOCC2)nc2c1CCN(Cc1cccc(C(F)(F)F)c1)CC2	0	0	0	0	0	0
COCCNC(=O)c1nc(-c2ccsc2)c2ccccn12	?	?	0	0	0	0
OCc1cccc(-c2cc3c(cn2)CN(CCc2ccccc2)CCN3)c1	0	?	0	?	0	0
Cc1cc(C)cc(-c2ccc(CN3CCCC3C(=O)N3CCN(C)CC3)cc2)c1 (configuration not stated)	-	?	0	?	0	0
COCCC(=O)N1Cc2ccccc2OC2(CCN(C(C)C)CC2)C1	0	0	0	0	0	0
CCCCS(=O)(=O)c1oc(-c2ccc(F)cc2)nc1S(=O)(=O)c1ccccc1	-	-	0	-	14.1µM	?
O=C1NC(C(=O)NCc2cccc(F)c2)Cn2cccc21 (configuration not stated)	0	0	0	0	0	0
COC(=O)CN1C(=O)[C@@H]2C[C@@H](O)CN2C2(CN(Cc3ccccc3Cl)C2)C1=O	0	0	0	0	0	0
CC(=O)Nc1cc(-c2cn(C)c(=O)n3cc(CN4CC[S+](=O)([O-])CC4)nc23)ccn1	0	0	0	100µM	0	0
CC1CCC2C(C(=O)O)=CC3CC(C)(C)CC132 (configuration not stated)	-	-	0	-	0	-
COc1ccccc1-c1ccc(C(=O)N2CCC(NC(=O)c3cccc(Cl)c3)CC2)cc1	-	?	0	?	0[12.5 µM]	0
COc1ccc(-n2nc3n(c2=O)CCN(Cc2ccccc2)C3)cc1	-	?	0	8.9µM	0	0
COc1cccc(CC(=O)Nc2ccc3c(N4CCCCC4)ncnc3c2)c1	0	31.6µM	0	?	0	?
O=C(C1CC1)N1CCOc2ccc(CN3CCc4ccccc4C3)cc2C1	0	40µM	0	0	0	0
COC(=O)N1CCC(C(=O)N2CCC(c3nc4ccncc4[nH]3)C2)CC1 (configuration not stated)	-	0	0	0	0	0
O=C(C[C@@H]1CCNC[C@@H]1Cc1cc(CSc2ccccc2)on1)NC1CCCCC1	0	89µM	0	100µM	0	0
